{"source": "paper PMC4336329", "about": "(PLoS ONE, 2015)", "note": "Hit rate of the full screen: of about 310,000 compounds, about 14,000 (4.5%) showed an effect of 50% or more. Effects have a minus sign here. This is one part of a sample in which strong results are shown more often than they occur.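 Also: peak tail current of the secondary pulse compared with the same well before compound.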"}
{"target": "human ether-à-go-go-related gene (hERG) potassium channel (human, UniProt Q12809)", "sequence (Q12809 whole entry, looked up)": "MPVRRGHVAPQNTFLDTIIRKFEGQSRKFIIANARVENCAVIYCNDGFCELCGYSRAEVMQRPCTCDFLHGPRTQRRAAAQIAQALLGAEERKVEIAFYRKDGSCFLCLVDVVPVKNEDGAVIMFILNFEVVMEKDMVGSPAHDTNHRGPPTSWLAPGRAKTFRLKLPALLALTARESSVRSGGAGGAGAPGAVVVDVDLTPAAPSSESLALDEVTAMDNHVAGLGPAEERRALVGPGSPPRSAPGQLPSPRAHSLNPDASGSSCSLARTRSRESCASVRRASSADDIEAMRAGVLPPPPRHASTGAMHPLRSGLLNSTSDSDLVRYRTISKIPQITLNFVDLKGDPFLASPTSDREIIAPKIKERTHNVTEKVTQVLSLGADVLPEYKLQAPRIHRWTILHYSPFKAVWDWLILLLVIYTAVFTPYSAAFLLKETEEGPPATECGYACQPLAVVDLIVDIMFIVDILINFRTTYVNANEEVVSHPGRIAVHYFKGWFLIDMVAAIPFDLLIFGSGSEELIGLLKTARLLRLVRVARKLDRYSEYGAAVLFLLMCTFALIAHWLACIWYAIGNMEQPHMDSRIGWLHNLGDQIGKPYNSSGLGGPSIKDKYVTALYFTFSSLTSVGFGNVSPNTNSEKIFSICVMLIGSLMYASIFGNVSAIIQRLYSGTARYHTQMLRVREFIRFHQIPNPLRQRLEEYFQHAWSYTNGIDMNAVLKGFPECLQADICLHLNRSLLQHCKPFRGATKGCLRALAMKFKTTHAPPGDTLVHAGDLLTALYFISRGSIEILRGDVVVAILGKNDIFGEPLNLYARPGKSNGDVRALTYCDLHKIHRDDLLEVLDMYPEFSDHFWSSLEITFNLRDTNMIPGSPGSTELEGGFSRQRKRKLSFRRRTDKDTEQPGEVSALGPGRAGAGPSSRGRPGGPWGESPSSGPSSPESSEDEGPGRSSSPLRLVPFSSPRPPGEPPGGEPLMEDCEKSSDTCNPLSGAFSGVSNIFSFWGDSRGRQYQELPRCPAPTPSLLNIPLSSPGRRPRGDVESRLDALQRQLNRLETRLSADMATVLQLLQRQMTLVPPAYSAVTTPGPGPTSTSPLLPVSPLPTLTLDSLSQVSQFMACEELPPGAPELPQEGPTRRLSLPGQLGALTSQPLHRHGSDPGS", "experiment": "primary screen, population patch clamp on CHO cells stably expressing hERG; higher = less effect of the substance", "units": {"hERG current change (%, negative = inhibition) at 10uM": "%"}}
{"smiles": "CC(C)(C)c1ccc(S(=O)(=O)/N=C2\\C=C(NS(=O)(=O)c3ccccc3)C(=O)c3ccccc32)cc1", "hERG current change (%, negative = inhibition) at 10uM": -2.61}
{"smiles": "CCOC(=O)c1ccc(Oc2nc(OC)nc(N(C)C)n2)cc1", "hERG current change (%, negative = inhibition) at 10uM": 6.27}
{"smiles": "CSc1ccc(S(=O)(=O)N2CCC(C(=O)N3CCOCC3)CC2)cc1", "hERG current change (%, negative = inhibition) at 10uM": 2.57}
{"smiles": "CN(CCNC(=O)C1CCC(=O)N(Cc2cccc(F)c2)C1)CCc1ccccc1", "note": "(stereo not shown)", "hERG current change (%, negative = inhibition) at 10uM": -46.3}
{"smiles": "CSc1ccc(/C=N/N2CCN(Cc3ccc(Cl)cc3)CC2)cc1", "hERG current change (%, negative = inhibition) at 10uM": 8.01}
{"smiles": "Cc1ccc(C(=O)Nc2cccc(C(F)(F)F)c2)cc1Nc1ccccn1", "hERG current change (%, negative = inhibition) at 10uM": -67.4}
{"smiles": "Cc1ccc(-c2nnc(SCC(=O)Nc3nccs3)n2N)cc1", "hERG current change (%, negative = inhibition) at 10uM": -10.4}
{"smiles": "O=C(Cn1c(=O)n(Cc2ccc(F)cc2)c(=O)c2ccccc21)NCC1CCCO1", "note": "(stereo not shown)", "hERG current change (%, negative = inhibition) at 10uM": -2.66}
{"smiles": "Cn1c(SCC(=O)Nc2ncc(C(F)(F)F)cc2Cl)nnc1-c1ccc(Cl)cc1", "hERG current change (%, negative = inhibition) at 10uM": -30.8}
{"smiles": "Cc1c(CNC(=O)C2CC2)c(-n2cccc2)n(Cc2ccccc2)c1C", "hERG current change (%, negative = inhibition) at 10uM": 27.1}
{"smiles": "CCCN(CC(=O)Nc1ccccc1C)C(=O)Cc1n[nH]c(=O)c2ccccc12", "hERG current change (%, negative = inhibition) at 10uM": -10.2}
{"smiles": "O=C(CCNS(=O)(=O)c1cccc2nsnc12)NCCc1ccccc1", "hERG current change (%, negative = inhibition) at 10uM": -4.18}
{"smiles": "COC(=O)N/N=C/c1cn(CCOc2ccc(OC)cc2)c2ccccc12", "hERG current change (%, negative = inhibition) at 10uM": 16.8}
{"smiles": "CN(CCc1ccccn1)C(=O)c1ccc(OC2CCN(CCc3ccccc3)CC2)cc1", "hERG current change (%, negative = inhibition) at 10uM": -58.5}
{"smiles": "COc1cc(NC(=O)NNC(=O)c2cc3occc3n2C)cc(OC)c1OC", "hERG current change (%, negative = inhibition) at 10uM": 26.1}
{"smiles": "Cc1ccc(CNC(=O)CSc2nc3ccccc3c(=O)n2CCCO)cc1", "hERG current change (%, negative = inhibition) at 10uM": -73}
{"smiles": "CN(C)C(CNc1ncnc2sc3c(c12)CCCCC3)c1ccco1", "note": "(stereo not shown)", "hERG current change (%, negative = inhibition) at 10uM": -35.4}
{"smiles": "O=C(C1CC1)N1c2ccccc2Sc2ccccc21", "hERG current change (%, negative = inhibition) at 10uM": 7.2}
{"smiles": "N#Cc1cnn2c(-c3cccc([N+](=O)[O-])c3)ccnc12", "hERG current change (%, negative = inhibition) at 10uM": -52.7}
{"smiles": "CCn1c(SCC(=O)Nc2ccc(OC)c(OC)c2)nnc1-c1cccs1", "hERG current change (%, negative = inhibition) at 10uM": -14.1}
{"smiles": "Cc1ccc(Cl)cc1N1CCN(C(=O)C2CCN(c3nnc(-n4cccc4)s3)CC2)CC1", "hERG current change (%, negative = inhibition) at 10uM": -16.4}
{"smiles": "COc1ccc(C2C(C#N)=C(N)Oc3n[nH]c(C)c32)cc1Cn1nnc2ccccc21", "note": "(stereo not shown)", "hERG current change (%, negative = inhibition) at 10uM": -8.03}
{"smiles": "CCC(=O)NC(=S)Nc1ccc(-c2nc3ccccc3s2)cc1", "hERG current change (%, negative = inhibition) at 10uM": -2.92}
{"smiles": "CC(C)NCC(=O)Nc1c2c(nc3ccccc13)CCC2.O=C(O)C(=O)O", "hERG current change (%, negative = inhibition) at 10uM": 6.26}
{"smiles": "COc1ccc(C(=O)N/N=C/c2ccc(OC(=O)c3cccc4ccccc34)c([N+](=O)[O-])c2)cc1", "hERG current change (%, negative = inhibition) at 10uM": 3.57}
{"smiles": "CC(OC(=O)Cc1c(F)cccc1Cl)C(=O)NC1(C#N)CCCCC1", "note": "(stereo not shown)", "hERG current change (%, negative = inhibition) at 10uM": -22.4}
{"smiles": "Cc1nc(CC(=O)NNS(=O)(=O)c2ccc(F)c(Cl)c2)cs1", "hERG current change (%, negative = inhibition) at 10uM": 20}
{"smiles": "CC(C)CC(=O)Nc1c2c(nn1-c1cccc(Cl)c1)CS(=O)(=O)C2", "hERG current change (%, negative = inhibition) at 10uM": -40.8}
{"smiles": "Cc1ccc(Cl)c(OCCN2CCCC(C)C2)c1.O=C(O)C(=O)O", "note": "(stereo not shown)", "hERG current change (%, negative = inhibition) at 10uM": -41.8}
{"smiles": "Cc1cc(C(=O)C(=O)N(C)C)c(C)n1-c1ccc(Cl)c(Cl)c1", "hERG current change (%, negative = inhibition) at 10uM": -28.9}
{"smiles": "CC(=O)Nc1cc2nc(C)n(Cc3ccccc3[N+](=O)[O-])c2nc1C", "hERG current change (%, negative = inhibition) at 10uM": 17.4}
{"smiles": "COc1cccc(O)c1CN1CCC(n2nccc2NC(=O)c2ccc3c(c2)OCO3)CC1", "hERG current change (%, negative = inhibition) at 10uM": -24}
{"smiles": "Cc1ccc(C(=O)C2=C(O)C(=O)N(Cc3cccnc3)C2c2cccc([N+](=O)[O-])c2)o1", "note": "(stereo not shown)", "hERG current change (%, negative = inhibition) at 10uM": -9.76}
{"smiles": "O=C(CSc1ccc(-c2ccco2)nn1)Nc1ccc(F)cc1", "hERG current change (%, negative = inhibition) at 10uM": -68.5}
{"smiles": "Fc1ccccc1NC(=S)NNc1ncc(C(F)(F)F)cc1Cl", "hERG current change (%, negative = inhibition) at 10uM": 21.2}
{"smiles": "CC1CCN(CC(=O)n2c3c(c4ccccc42)CCCC3)CC1.Cl", "hERG current change (%, negative = inhibition) at 10uM": 0.546}
{"smiles": "CCOC(=O)C(CC(=O)O)NCc1ccco1", "note": "(stereo not shown)", "hERG current change (%, negative = inhibition) at 10uM": 17.4}
{"smiles": "O=C(COc1ccccc1)N1CCN(C(=O)Cc2ccccc2)CC1", "hERG current change (%, negative = inhibition) at 10uM": -1.51}
{"smiles": "Cc1csc(SC(C)C(=O)Nc2ccc3c(c2)OCCO3)n1", "note": "(stereo not shown)", "hERG current change (%, negative = inhibition) at 10uM": 6.25}
{"smiles": "CCN(Cc1ccncc1)C(=O)c1ccc(C)o1", "hERG current change (%, negative = inhibition) at 10uM": -0.494}
{"smiles": "CC(C)Oc1cccc(C(=O)C2CCCN(Cc3cccn3-c3ccccn3)C2)c1", "note": "(stereo not shown)", "hERG current change (%, negative = inhibition) at 10uM": -78.8}
{"smiles": "COc1ccc(C(=O)c2ccc(N3CCOCC3)c([N+](=O)[O-])c2)cc1", "hERG current change (%, negative = inhibition) at 10uM": -43.7}
{"smiles": "CC(C)Cn1c(N)c(C(=O)CSc2nc3ncc(Cl)cc3[nH]2)c(=O)n(C)c1=O", "hERG current change (%, negative = inhibition) at 10uM": -0.019}
{"smiles": "Cc1c(C(C)NC(=O)Nc2ccc(F)cc2F)cnn1C", "note": "(stereo not shown)", "hERG current change (%, negative = inhibition) at 10uM": 15.2}
{"smiles": "CCOC(=O)C1CCCN(C(=S)Nc2ccc(OC)cc2)C1", "note": "(stereo not shown)", "hERG current change (%, negative = inhibition) at 10uM": 5.25}
{"smiles": "COc1ccc(OC)c(Nc2nc(NCCO)c3ccccc3n2)c1.Cl", "hERG current change (%, negative = inhibition) at 10uM": -44.4}
{"smiles": "Cl.O=C(NC1CCN(Cc2ccccc2)CC1)c1cc(-c2ccccn2)nc2ccccc12", "hERG current change (%, negative = inhibition) at 10uM": -69.4}
{"smiles": "FC(F)(F)c1cccc(N2CCN(Cc3ccoc3)CC2)c1", "hERG current change (%, negative = inhibition) at 10uM": -60.4}
{"smiles": "FC(F)(F)c1ccc2c(c1)ncn2C1CCN(Cc2nnnn2C2CCCCC2)CC1", "hERG current change (%, negative = inhibition) at 10uM": -59.6}
{"smiles": "CCC1CCCCN1CCCNC(=O)c1ccc2c(c1)c(C)c(C)n2C", "note": "(stereo not shown)", "hERG current change (%, negative = inhibition) at 10uM": -35}
{"smiles": "Cc1ccc(C(=O)N/C(=C\\c2ccco2)C(=O)N2CCOCC2)cc1C", "hERG current change (%, negative = inhibition) at 10uM": 11}
{"smiles": "CCCCn1c(SCc2nc3ccccc3s2)nc2ccccc2c1=O", "hERG current change (%, negative = inhibition) at 10uM": -54.7}
